Several values for one entry are separate records, joined by “and”; a condition that tells them apart may be missing. Equal entries are not always repeated. Structures can show the parent of a compound that is named as a salt. ± gives the standard deviation of the averaged measurements.
Experiments:
Molm13 = assay: cell viability relative to DMSO control (bortezomib = 0%); higher = less growth inhibition; conditions: 10 nM; 72 h
How it was run: (§1)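 Acute myeloid leukemia cells, 1000 per well in 50 µL, were incubated for 72 h on 384-well plates with 679 approved and investigational compounds, each at a single 10 nM dose. Viability was read by CellTiter-Glo luminescence. Values were expressed as percentages through per-plate linear regression against DMSO-treated (100%) and positive-control-treated (0%) cells.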

Mv4-11 = assay: as above; conditions: 10 nM; 72 h
How it was run: as §1

Row | SMILES | cell viability (Molm13) | cell viability (Mv4-11)
1 | O=C(c1ccc(F)c(F)c1Nc1ccc(I)cc1F)N1CC(O)([C@@H]2CCCCN2)C1 [Cobimetinib] | 87.1 ± 14% | 103.3 ± 0.5%
2 | NC(=O)Nc1cc(-c2ccc(CN3CCOCC3)cc2)sc1C(N)=O | 108 ± 30% | 113 ± 6.3%
3 | CC(C)(C)c1ccc(S(=O)(=O)/C=C/C#N)cc1 | 108 ± 16% | 98.9 ± 4.4%
4 | Cc1ccc(C(=O)Nc2ccc(CN3CCN(C)CC3)c(C(F)(F)F)c2)cc1C#Cc1cnc2[nH]ncc2c1 [GZD824 Dimesylate] | 4.07 ± 5.9% | -9.27 ± 10%
5 | N=C(N)NC(=N)NCCc1ccccc1 [Phenformin hydrochloride] | 91.3 ± 30% | 107 ± 19%
6 | COc1cc2ncc(-c3ccccc3)nc2cc1OC | 101 ± 4.1% | 113 ± 9.7%
7 | N#CC[C@H](C1CCCC1)n1cc(-c2ncnc3[nH]ccc23)cn1 | 87.6 ± 8.3% | 109 ± 4%
8 | CCCS(=O)(=O)Nc1ccc(F)c(C(=O)c2c[nH]c3ncc(Cl)cc23)c1F | 104 ± 8.2% | 135 ± 12%
9 | Cc1ccc2nc(-n3[nH]c(C)c(Cc4ccccc4)c3=O)[nH]c2c1 | 103 ± 0.84% | 106 ± 4.3%
10 | Fc1ccc2[nH]ccc2c1-c1nc(N2CCOCC2)c2sc(CN3CCN(CC4CC4)CC3)cc2n1 | 111 ± 13% | 119 ± 7.6%
11 | CCc1cc2c(=O)c(-c3nc4ccccc4s3)coc2c(CN2CCCCC2)c1O | 129 ± 34% | 123 ± 5.4%
12 | COc1ccc(CCNCc2ccc(OCc3ccc(Cl)nc3)c(OC)c2)cc1OC [SBE 13 hydrochloride] | 99.3 ± 18% | 107 ± 3%
13 | Nc1nc(OCC2CCCCC2)c2[nH]cnc2n1 | 90.5 ± 11% | 105.62 ± 0.08%
14 | CCNc1nc(Nc2cc(F)c(C(=O)N3CCOCC3)cc2OC)ncc1C(F)(F)F | 105.79 ± 0.065% | 102.3 ± 0.71%
15 | CC(C)c1[nH]nc(Cl)c1-c1ccnc(Nc2ccc(N3CCC(N(C)C)CC3)cn2)n1 | 115 ± 1.8% | 112 ± 9.6%
16 | O.O.O.O.O=C([O-])CC(O)(CC(=O)[O-])C(=O)[O-].[Li+].[Li+].[Li+] [Lithium citrate tribasic tetrahydrate] | 109 ± 1.3% | 114 ± 1.7%
17 | Nc1n[nH]c(N)c1N=Nc1ccc(O)cc1 | 117 ± 6.2% | 110 ± 14%
18 | CNC(=O)c1cc(Oc2ccc(NC(=O)Nc3cc(C(C)(C)C)nn3-c3ccc4ncccc4c3)c(F)c2)ccn1 [DCC-2036 (Rebastinib)] | 95.7 ± 1.2% | 107 ± 7.3%
19 | CC(=O)O[C@H]1C(=O)[C@@]2(C)[C@H]([C@H](OC(=O)c3ccccc3)[C@]3(O)C[C@H](OC(=O)[C@H](O)[C@@H](NC(=O)c4ccccc4)c4ccccc4)C(C)=C1C3(C)C)[C@]1(OC(C)=O)CO[C@@H]1C[C@@H]2O [Paclitaxel] | -2.33 ± 4.8% | -3.89 ± 0.25%
20 | CC1(C)CN(C(=O)c2ccc(-c3cccc4nc(NC(=O)C5CC5)nn34)cc2)C1 [Solcitinib] | 115 ± 6.5% | 114 ± 3.3%
21 | CN(c1ncccc1CNc1nc(Nc2ccc3c(c2)CC(=O)N3)ncc1C(F)(F)F)S(C)(=O)=O | 98 ± 2.3% | 105 ± 8.8%
22 | Cn1cc(C2=C(c3cn(CCCN)c4ccccc34)C(=O)NC2=O)c2ccccc21 [Bisindolylmaleimide VIII (acetate)] | 111 ± 18% | 119 ± 26%
23 | O=C1NC(=O)C(c2ccccc2[N+](=O)[O-])=C1Nc1ccc(O)c(Cl)c1 | 110 ± 9.4% | 120 ± 9.7%
24 | CCN(CC)CCNC(=O)c1c(C)[nH]c(/C=C2\C(=O)Nc3ccc(F)cc32)c1C [Sunitinib] | 111 ± 26% | 117 ± 4.9%
25 | CN1CCCN(C(=O)c2cccc(-c3ccc(/C=C4/C(=O)Nc5ccc(Cl)cc54)o3)c2)CC1 | 127 ± 13% | 120 ± 2.9%
26 | CCOc1cn(-c2ccc(F)cc2C)nc1C(=O)Nc1ccc(Oc2ccnc3cc(OC)c(OC)cc23)c(F)c1 | 112 ± 20% | 109 ± 2.8%

Row | SMILES | cell viability (Molm13) | cell viability (Mv4-11)
27 | Nc1[nH]nc2nnc(-c3c(-c4ccccc4)nn4ccccc34)cc12 | 95.5 ± 1.6% | 109 ± 11%
28 | CCS(=O)(=O)N1CC(CC#N)(n2cc(-c3ncnc4[nH]ccc34)cn2)C1 | 122 ± 31% | 105 ± 8.7%
29 | Cc1cc(F)c(Nc2ncnc3cc(OCc4ccccc4)ccc23)cc1O | 103 ± 1.4% | 118 ± 11%
30 | Cc1cc(N2CCOCC2)ccc1Nc1nc(NC2CCCCC2)c2[nH]cnc2n1 | 119 ± 3.6% | 108 ± 15%
31 | CNc1nc(-c2ccc3c(N)n[nH]c3c2)cc(N2C[C@@H](C(=O)NC3CCCCC3)CC[C@H]2C)n1 | 112 ± 2.6% | 99.15 ± 0.68%
32 | CC(C)(C)Cn1c(N)nc2ccc(-c3[nH]c(C(C)(C)C)nc3-c3ccc(F)cc3)nc21 | 100 ± 12% | 84.9 ± 21%
33 | CC1(C)CNc2cc(NC(=O)c3cccnc3NCc3ccncc3)ccc21 [Motesanib Diphosphate (AMG-706)] | 89.2 ± 9.9% | 106 ± 12%
34 | Cc1ccc(C(=O)Nc2ccc(CN3CCN(C)CC3)c(C(F)(F)F)c2)cc1C#Cc1cnc2[nH]ncc2c1 | -13.5 ± 5.7% | -14.8 ± 0.36%
35 | Cn1sc(=O)n(Cc2ccccc2)c1=O | 90.9 ± 6.1% | 108 ± 21%
36 | CN1CCN(Cc2ccc(-c3cnc4[nH]cc(-c5ccc6[nH]ccc6c5)c4c3)cc2)CC1 | 109 ± 33% | 121 ± 31%
37 | O=C1C(Cl)=C(NCCN2CCOCC2)C(=O)c2ncccc21 | 111 ± 23% | 121 ± 2.5%
38 | CONC(=O)c1ccccc1Nc1cc(Nc2cc(C)nn2C(C)C)ncc1Cl | 105 ± 9.6% | 105 ± 1.3%
39 | CC(=O)c1cnc2ccc(-c3cc(Cl)c(O)c(Cl)c3)nc2c1N[C@H]1CC[C@H](CN(C)C)CC1 | 95.1 ± 17% | 80.6 ± 6.8%
40 | CCc1cc2c(cc1N1CCC(N3CCOCC3)CC1)C(C)(C)c1[nH]c3cc(C#N)ccc3c1C2=O [Alectinib] | 102 ± 7.8% | 100 ± 2.9%
41 | CCN1CCN(Cc2ccc(Nc3ncc(F)c(-c4cc(F)c5nc(C)n(C(C)C)c5c4)n3)nc2)CC1 | 105% and 98.2% | 102% and 112%
42 | COc1cc2ncnc(Nc3ccccc3)c2cc1OC | 97.1 ± 10% | 107 ± 12%
43 | N#Cc1c(Oc2ccc(F)c(NC(=O)Cc3cccc(C(F)(F)F)c3)c2)ccc2nc(NC(=O)C3CC3)sc12 | 105 ± 12% | 114 ± 6.7%
44 | C#Cc1cccc(Nc2ncnc3cc(OC)c(OCCCCCCC(=O)NO)cc23)c1 | 105 ± 10% | 120 ± 20%
45 | CC[C@@H]1C(=O)N(C)c2cnc(Nc3ccc(C(=O)NC4CCN(C)CC4)cc3OC)nc2N1C1CCCC1 | 64.7 ± 9.6% | 96.8 ± 16%
46 | Cc1cc(Nc2nc(N[C@@H](C)c3ccc(F)cc3)c(C#N)cc2F)n[nH]1 | 123 ± 7.3% | 99.4 ± 3.3%
47 | COC1=CC(=O)c2ccccc2C1=O [2-Methoxy-1,4-naphthoquinone] | 94.66 ± 0.11% | 98.6 ± 9.1%
48 | CCn1c(=O)c(-c2ccc(-c3cncs3)cc2Cl)cc2cnc(Nc3ccc(N4CCN(C)CC4)cc3)nc21 | 106 ± 6.4% | 111 ± 10%
49 | Cc1ccc(C(=O)N(CCCN)[C@@H](c2nc3cc(Cl)ccc3c(=O)n2Cc2ccccc2)C(C)C)cc1 | 2.83 ± 14% | 6.27 ± 10%
50 | O=c1ccc2ccc(O)c(O)c2o1 [Daphnetin] | 100 ± 4.2% | 109 ± 12%
51 | Nc1nc2cc(-c3ccc4ncc(C(=O)N5CCOCC5)n4c3)ccc2o1 | 98.5 ± 2.2% | 105 ± 16%
52 | COc1cc(-c2cc(-c3ccc(N4CCNCC4)cc3)cnc2C)cc(OC)c1OC | 111 ± 5.7% | 107 ± 3.6%

Row | SMILES | cell viability (Molm13) | cell viability (Mv4-11)
53 | N#CCC(=O)NN [Cyanoacetohydrazide] | 128 ± 1.3% | 109 ± 22%
54 | COc1ccc2cc1Oc1ccc(cc1)C[C@H]1c3cc(c(OC)cc3CCN1C)Oc1c(O)c(OC)cc3c1[C@H](C2)N(C)CC3 [Fangchinoline] | 90.9 ± 1.6% | 122 ± 9.6%
55 | N#C/C(=C\c1ccc(O)c(O)c1)C(=O)NCc1ccccc1 [AG-490 (Tyrphostin B42)] | 103 ± 5.9% | 105 ± 1.8%
56 | O=c1[nH]c(C2CCCN2)nc2c1oc1ccc(Cl)cc12 (configuration not stated) | 96.9 ± 13% | 107 ± 3.5%
57 | O=c1ccc2ccccc2o1 [Coumarin] | 114 ± 8% | 114 ± 24%
58 | CC(C)N(CCC(=O)c1ccc2ccccc2c1)Cc1ccccc1 | 96.8 ± 7% | 111 ± 1.4%
59 | CNC(=O)c1ccccc1Nc1nc(Nc2ccc(N3CCNCC3)cc2)ncc1Cl | 17.4 ± 13% | 23 ± 6.8%
60 | Nc1nc(NC2CC2)cc(-c2cccc(Cl)c2Cl)n1 | 115 ± 8.1% | 96.9 ± 4.4%
61 | O=C(NC(CO)c1ccc(F)c(Cl)c1)c1cc(-c2[nH]ncc2-c2cccc(Cl)c2)c[nH]1 (configuration not stated) | 116 ± 16% | 110 ± 7.8%
62 | CSc1cccc(Nc2ncc3cc(-c4c(Cl)cccc4Cl)c(=O)n(C)c3n2)c1 | 92.8 ± 10% | 101 ± 7.8%
63 | CNCc1ccc(-c2cc(-c3nc(-c4ccc(S(=O)(=O)C(C)C)cc4)cnc3N)on2)cc1 | 106 ± 1.8% | 101 ± 18%
64 | CC(C)(C)c1nc2c3cc[nH]c(=O)c3c3cc(F)ccc3c2[nH]1 [Pyridone 6] | 99.5 ± 18% | 106 ± 7%
65 | c1ccc2c(-c3cnn4cc(-c5ccc(N6CCNCC6)cc5)cnc34)ccnc2c1 | 98 ± 20% | 112 ± 6.1%
66 | CC(C)(C#N)c1ccc(N2C(=O)OCc3cnc4ccc(-c5cnc6ccccc6c5)cc4c32)cc1 | 93.6 ± 11% | 102 ± 9.2%
67 | CNC(=O)c1cc(Oc2ccc(NC(=O)Nc3ccc(Cl)c(C(F)(F)F)c3)cc2)ccn1 [Sorafenib] | 53.7 ± 6.9% | 47.8 ± 9.4%
68 | CNC(=O)c1ccc(C)c(-n2c(C)cc(OCc3ccc(F)cc3F)c(Br)c2=O)c1 | 97.9 ± 3.1% | 110 ± 1.8%
69 | O=C(NCc1cccc(O)c1)c1cc2cc(F)ccc2[nH]1 | 113 ± 3.2% | 114 ± 1.2%
70 | COc1ncc(-c2ccc3nccc(-c4ccnnc4)c3c2)cc1NS(=O)(=O)c1ccc(F)cc1F | 61.5 ± 19% | 76.1 ± 1.9%
71 | CN(C)CCN(C)C(=O)c1ccc(NC(=O)Nc2ccc(-c3nc(N4CCOCC4)c4ccn(CC(F)(F)F)c4n3)cc2)cc1 | 87.9 ± 21% | 105 ± 3.9%
72 | Nc1cc(C(F)(F)F)c(-c2nc(N3CCOCC3)nc(N3CCOCC3)n2)cn1 | 94.3 ± 30% | 109 ± 5.2%
73 | NC(=O)c1ccc(NC(=O)NCc2cccc(C(=O)Nc3ccc4c(c3)CNCC4)c2)cc1 | 117 ± 25% | 119 ± 19%
74 | CNc1nc(Nc2cn(C(C)(C)C#N)nc2C)ncc1C(F)(F)F | 109 ± 2.8% | 117 ± 11%
75 | CNC(=O)c1ccccc1Nc1nc(Nc2ccc(N3CCOCC3)cc2OC)ncc1Cl | 90.55 ± 0.19% | 109 ± 5.5%
76 | Nc1ncnc2c1ncn2[C@@H]1O[C@H](COP(=O)(O)O)[C@@H](O)[C@H]1O [Adenosine 5'-monophosphate] | 96 ± 7.5% | 113 ± 2.5%

From the supplement of paper PMC8699584
